Experiments:
Experiment in all cases: log2 ratio of Biotin-Ahx-Ub-VS probe labelling (fragment/DMSO); higher = less target engagement (more negative = stronger competition), active = hit call of the paper (q ≤ 0.05, log2 ratio ≤ -1)
Conditions in all cases: compound concentration: 200 uM; treatment time: 3 h
ALG13 = biological target: T1, ALG13 (UniProt Q9NP73)
T1 sequence (whole entry): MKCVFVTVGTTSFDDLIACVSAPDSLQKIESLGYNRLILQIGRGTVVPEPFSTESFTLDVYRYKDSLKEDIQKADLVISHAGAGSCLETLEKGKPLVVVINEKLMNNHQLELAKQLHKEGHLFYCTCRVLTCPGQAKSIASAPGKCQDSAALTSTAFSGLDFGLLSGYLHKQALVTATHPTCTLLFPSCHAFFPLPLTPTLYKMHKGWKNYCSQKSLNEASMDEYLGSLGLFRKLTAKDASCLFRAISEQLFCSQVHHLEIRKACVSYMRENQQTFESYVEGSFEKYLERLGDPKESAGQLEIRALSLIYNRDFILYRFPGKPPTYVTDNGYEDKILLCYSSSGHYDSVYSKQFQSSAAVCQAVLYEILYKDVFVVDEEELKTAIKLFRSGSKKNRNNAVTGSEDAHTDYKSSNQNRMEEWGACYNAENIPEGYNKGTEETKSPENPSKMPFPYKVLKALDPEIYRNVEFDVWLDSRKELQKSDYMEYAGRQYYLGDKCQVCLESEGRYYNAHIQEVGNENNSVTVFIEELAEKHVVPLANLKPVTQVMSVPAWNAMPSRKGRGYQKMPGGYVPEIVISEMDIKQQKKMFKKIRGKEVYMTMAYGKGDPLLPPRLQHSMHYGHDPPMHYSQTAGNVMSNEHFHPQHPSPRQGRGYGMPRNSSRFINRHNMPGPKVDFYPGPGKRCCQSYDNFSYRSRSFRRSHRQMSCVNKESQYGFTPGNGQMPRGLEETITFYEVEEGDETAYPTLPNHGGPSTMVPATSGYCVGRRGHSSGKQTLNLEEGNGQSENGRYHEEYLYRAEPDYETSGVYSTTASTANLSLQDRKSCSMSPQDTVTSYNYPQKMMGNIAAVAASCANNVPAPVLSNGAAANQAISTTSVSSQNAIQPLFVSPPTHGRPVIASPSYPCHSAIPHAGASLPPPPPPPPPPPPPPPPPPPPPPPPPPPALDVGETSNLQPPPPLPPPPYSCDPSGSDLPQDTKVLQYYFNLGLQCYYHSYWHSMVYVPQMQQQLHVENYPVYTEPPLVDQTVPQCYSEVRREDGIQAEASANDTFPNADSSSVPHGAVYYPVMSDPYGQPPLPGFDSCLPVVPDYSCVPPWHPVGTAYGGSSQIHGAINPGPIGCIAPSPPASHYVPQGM
Summary of the method: (§1)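 Fragment (200 µM) or vehicle was incubated for 3 h with triplicate HEK293T lysate samples of 495 µg, which were then treated with Biotin-Ahx-Ub-VS at 0.5 µM final for 1 h. Labelled DUBs were enriched on NeutrAvidin, digested with LysC and trypsin, and analysed by diaPASEF LC-MS/MS. Values are average log2 fragment/vehicle ratios from an unpaired t-test on global-median-normalised Spectronaut label-free quantities, using proteins with ≥2 unique peptides.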

ATXN3 = ATXN3 (UniProt P54252)
Summary of the method: as §1

BAP1 = biological target: T2, BAP1 (UniProt Q92560)
T2 sequence (whole entry): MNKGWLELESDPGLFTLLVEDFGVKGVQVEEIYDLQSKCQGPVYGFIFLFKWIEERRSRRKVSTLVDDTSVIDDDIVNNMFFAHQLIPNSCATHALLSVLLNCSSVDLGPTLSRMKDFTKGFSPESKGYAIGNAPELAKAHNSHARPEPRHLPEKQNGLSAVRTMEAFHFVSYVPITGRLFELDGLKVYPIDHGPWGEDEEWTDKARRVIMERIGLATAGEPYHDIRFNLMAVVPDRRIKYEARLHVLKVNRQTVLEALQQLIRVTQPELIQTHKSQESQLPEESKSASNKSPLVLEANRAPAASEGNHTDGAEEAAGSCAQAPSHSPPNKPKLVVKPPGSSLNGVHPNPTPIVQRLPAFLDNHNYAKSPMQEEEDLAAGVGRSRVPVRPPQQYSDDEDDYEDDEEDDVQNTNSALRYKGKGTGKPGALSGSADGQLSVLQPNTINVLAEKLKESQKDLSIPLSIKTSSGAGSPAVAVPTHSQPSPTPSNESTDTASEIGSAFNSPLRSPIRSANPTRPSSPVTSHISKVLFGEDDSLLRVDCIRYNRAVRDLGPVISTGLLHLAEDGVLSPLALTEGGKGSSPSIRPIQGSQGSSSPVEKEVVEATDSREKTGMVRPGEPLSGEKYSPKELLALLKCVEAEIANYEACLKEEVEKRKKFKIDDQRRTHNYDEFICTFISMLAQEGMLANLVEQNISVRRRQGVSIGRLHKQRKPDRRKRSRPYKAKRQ
Summary of the method: as §1

EIF3F = EIF3F (UniProt O00303)
Summary of the method: as §1

EIF3H = EIF3H (UniProt O15372)
Summary of the method: as §1

FAM105A = biological target: T3, FAM105A (UniProt Q9NUU6)
T3 sequence (whole entry): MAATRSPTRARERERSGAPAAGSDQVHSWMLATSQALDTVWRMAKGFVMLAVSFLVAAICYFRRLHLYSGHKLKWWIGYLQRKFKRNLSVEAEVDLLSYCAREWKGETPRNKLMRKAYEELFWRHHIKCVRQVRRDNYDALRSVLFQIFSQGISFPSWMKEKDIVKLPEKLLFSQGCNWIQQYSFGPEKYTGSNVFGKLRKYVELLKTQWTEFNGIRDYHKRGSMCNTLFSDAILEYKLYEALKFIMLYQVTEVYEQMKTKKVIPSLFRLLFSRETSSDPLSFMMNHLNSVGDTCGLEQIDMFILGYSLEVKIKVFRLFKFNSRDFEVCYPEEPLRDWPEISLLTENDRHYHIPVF
Summary of the method: as §1

OTUB1 = OTUB1 (UniProt Q96FW1)
Summary of the method: as §1

OTUD4 = biological target: T4, OTUD4 (UniProt Q01804)
T4 sequence (whole entry): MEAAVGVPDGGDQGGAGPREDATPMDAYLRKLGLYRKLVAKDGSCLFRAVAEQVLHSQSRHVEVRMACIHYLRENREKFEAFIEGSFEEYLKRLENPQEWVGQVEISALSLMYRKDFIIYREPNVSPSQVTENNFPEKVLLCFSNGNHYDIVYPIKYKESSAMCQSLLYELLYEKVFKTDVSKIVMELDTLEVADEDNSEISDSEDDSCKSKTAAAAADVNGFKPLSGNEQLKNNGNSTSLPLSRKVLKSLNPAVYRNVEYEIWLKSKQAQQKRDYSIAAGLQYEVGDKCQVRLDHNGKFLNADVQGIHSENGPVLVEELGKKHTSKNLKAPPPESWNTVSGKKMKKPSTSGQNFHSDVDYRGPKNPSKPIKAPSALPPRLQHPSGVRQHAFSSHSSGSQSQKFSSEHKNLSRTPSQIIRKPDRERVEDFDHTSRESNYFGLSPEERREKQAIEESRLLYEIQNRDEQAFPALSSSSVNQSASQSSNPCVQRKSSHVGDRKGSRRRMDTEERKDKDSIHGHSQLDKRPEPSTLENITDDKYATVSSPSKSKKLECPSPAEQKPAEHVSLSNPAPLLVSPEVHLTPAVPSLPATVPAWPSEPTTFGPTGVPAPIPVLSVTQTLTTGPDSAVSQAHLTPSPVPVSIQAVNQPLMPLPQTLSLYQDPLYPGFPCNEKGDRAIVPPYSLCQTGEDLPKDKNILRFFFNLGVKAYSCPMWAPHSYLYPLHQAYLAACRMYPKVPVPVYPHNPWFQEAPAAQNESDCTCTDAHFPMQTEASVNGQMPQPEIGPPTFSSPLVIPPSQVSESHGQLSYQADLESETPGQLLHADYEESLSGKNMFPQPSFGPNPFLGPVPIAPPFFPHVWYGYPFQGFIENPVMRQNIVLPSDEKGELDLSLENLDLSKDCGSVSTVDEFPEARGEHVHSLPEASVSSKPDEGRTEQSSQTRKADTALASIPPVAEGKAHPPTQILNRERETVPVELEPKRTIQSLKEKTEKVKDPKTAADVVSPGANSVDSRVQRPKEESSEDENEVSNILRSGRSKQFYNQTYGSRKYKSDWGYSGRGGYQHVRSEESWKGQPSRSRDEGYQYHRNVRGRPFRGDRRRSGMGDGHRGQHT
Summary of the method: as §1

OTUD5 = biological target: T5, OTUD5 (UniProt Q96G74)
T5 sequence (whole entry): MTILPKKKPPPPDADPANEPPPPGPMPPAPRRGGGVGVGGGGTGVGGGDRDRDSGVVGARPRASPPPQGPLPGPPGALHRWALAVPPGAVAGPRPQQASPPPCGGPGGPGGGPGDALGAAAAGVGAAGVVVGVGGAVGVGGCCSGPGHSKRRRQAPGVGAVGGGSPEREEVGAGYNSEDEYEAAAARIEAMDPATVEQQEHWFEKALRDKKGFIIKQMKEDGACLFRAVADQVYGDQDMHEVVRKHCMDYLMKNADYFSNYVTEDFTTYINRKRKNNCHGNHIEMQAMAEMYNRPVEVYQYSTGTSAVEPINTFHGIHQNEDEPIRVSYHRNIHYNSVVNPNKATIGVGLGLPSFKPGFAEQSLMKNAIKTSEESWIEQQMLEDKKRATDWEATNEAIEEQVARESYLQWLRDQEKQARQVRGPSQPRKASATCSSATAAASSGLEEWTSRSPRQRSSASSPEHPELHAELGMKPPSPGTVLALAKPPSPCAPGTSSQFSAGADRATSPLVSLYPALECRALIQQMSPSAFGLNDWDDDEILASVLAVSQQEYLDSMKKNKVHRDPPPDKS
Summary of the method: as §1

Measured: log2 ratio of Biotin-Ahx-Ub-VS probe labelling

ATXN3, sequence (P54252 whole entry): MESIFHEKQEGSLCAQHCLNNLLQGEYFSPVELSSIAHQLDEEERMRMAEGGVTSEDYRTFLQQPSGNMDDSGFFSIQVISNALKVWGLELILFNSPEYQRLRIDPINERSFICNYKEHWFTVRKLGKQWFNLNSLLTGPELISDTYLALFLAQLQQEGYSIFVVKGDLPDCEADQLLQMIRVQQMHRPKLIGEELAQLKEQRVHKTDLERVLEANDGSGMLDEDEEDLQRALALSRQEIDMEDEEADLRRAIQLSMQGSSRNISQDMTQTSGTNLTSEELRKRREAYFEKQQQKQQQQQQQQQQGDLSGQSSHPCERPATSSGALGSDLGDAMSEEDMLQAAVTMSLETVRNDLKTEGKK
EIF3H, sequence (O15372 whole entry): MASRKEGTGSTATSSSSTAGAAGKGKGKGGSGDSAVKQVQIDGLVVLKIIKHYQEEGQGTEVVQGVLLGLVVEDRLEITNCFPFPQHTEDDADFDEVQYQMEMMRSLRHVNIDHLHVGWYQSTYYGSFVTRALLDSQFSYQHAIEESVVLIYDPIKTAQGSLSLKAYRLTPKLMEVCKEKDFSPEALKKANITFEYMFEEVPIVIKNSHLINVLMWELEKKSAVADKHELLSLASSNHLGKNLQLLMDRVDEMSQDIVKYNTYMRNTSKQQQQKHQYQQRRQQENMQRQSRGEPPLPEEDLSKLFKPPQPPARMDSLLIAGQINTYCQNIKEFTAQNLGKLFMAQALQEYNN
EIF3F, sequence (O00303 whole entry): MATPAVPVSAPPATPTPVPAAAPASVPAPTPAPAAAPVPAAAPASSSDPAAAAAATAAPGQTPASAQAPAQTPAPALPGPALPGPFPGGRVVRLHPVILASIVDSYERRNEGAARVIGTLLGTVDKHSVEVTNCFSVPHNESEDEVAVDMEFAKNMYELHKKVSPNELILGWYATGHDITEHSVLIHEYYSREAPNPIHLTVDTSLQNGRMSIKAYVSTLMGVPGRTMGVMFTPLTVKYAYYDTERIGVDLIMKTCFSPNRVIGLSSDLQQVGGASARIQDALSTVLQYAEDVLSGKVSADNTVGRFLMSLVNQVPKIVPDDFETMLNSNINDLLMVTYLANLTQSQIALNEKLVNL
OTUB1, sequence (Q96FW1 whole entry): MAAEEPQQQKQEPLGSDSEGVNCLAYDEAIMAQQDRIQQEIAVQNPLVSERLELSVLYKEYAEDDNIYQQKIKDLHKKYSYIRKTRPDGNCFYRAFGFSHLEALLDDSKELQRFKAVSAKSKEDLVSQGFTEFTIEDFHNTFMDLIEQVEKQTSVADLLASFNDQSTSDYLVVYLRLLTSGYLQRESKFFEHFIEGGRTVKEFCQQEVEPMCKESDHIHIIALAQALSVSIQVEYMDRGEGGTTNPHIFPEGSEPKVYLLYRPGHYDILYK

O=C(CCl)N1CCOC(CCc2ccccc2)C1 (centres undefined)
inactive: ALG13 -0.284 | ATXN3 -0.798 | EIF3F -0.348 | EIF3H 0.0677 | FAM105A -0.23 | OTUB1 -0.408 | OTUD4 -0.558 | OTUD5 -0.502
active: BAP1 -1.1
